PI4K2A block: qHTS for small molecular inhibitors of PI4K2A; purified PI4K2A, ADP-Glo luminescence, 1 h; active compounds read low; AID 1346378, 2018; actives 0.13% (n = 420,000); Phosphatidylinositol 4-kinase type 2-alpha (Homo sapiens), Q9BTU6; activity change, negative = inhibition, % at 76.9 µM; in the data active = activity change below about -50%; inconclusive = mostly about -30% to -49%;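 note: -100% = wells without enzyme as full effect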
Target sequence (Q9BTU6 whole entry, looked up): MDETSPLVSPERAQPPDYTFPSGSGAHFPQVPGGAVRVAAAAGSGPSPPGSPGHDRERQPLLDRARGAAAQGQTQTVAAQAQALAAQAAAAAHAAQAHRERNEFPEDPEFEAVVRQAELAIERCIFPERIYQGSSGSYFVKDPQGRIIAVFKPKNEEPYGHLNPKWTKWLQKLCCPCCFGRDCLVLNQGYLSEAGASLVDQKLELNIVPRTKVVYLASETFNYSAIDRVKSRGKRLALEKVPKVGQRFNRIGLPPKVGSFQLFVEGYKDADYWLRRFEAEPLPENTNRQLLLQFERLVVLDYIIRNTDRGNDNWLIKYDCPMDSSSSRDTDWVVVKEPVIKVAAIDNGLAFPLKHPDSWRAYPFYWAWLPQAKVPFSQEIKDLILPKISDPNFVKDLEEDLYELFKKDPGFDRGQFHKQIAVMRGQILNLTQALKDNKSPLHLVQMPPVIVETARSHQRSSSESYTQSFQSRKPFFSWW
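ADP-Glo luminescence measured ADP generated by PI4K2A enzyme (4 ug/mL before mixing) with 1.2 mM PI substrate (pre-mix) and 300 microM ATP (pre-mix). Tris pH7.5 buffer with MgCl2, Triton X-100; 1 h reaction at ambient temperature.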
D3 antag: qHTS of D3 Dopamine Receptor Antagonist: qHTS | max response, negative = inhibition, % | actives 2.5% (n = 360,000) | D3R cells, DiscoveRx beta-arrestin luminescence, antagonist mode; active compounds read low | D(3) dopamine receptor (Homo sapiens), P35462 | AID 652054, 2013; in the data active = max response below about -50%; inconclusive = no clear call, values can overlap the other calls; note: % is set by controls: 0 for no effect and ±100 for the full control effect
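Cells expressing the human receptor were seeded at 1500 cells/well, incubated overnight at 37 degrees C in 5% CO2, then exposed to library compounds with dopamine controls for 90 minutes at 37 degrees C before luminescent detection.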
LDHA block: qHTS assay for inhibitors of human lactate dehydrogenase | actives 0.15% (n = 480,000) | AID 1347041, 2019 | activity change, % (values are at about 110 or 230 µM) | purified LDHA, NADH/diaphorase-resazurin fluorescence; active compounds read low; in the data active = activity change below about -30%; inconclusive = mostly about -25% to -30%;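 note: plate controls were DMSO wells for no effect and wells without enzyme for full effect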
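Human LDH5 (2 nM) was incubated with 0.06 mM NADH and 0.2 mM pyruvate for 5 min at room temperature in Tris pH 7.4. Remaining NADH was coupled through diaphorase/resazurin, and resorufin fluorescence was read at 0 and 20 min.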
DRD3 agonist: qHTS of D3 Dopamine Receptor Agonist: qHTS. max activation, %. actives 0.58% (n = 410,000). D(3) dopamine receptor (Homo sapiens), P35462. D3R DiscoveRx beta-arrestin cells, luminescence, 90 min; in the data active = max activation above about 30%; note: 0% is about no effect
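Cells at 1500/well, incubated overnight, then treated with pinned compounds (dopamine as control) for 90 min at 37 degrees C. DiscoveRx reagent added for 30 - 60 minutes at room temperature; luminescence read.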
RGS4 inh: Inhibitors of Regulator of G Protein Signaling (RGS) 4: qHTS; Potency, µM (series often up to 114 µM), inactives show top-dose activity change, negative = inhibition, hits mostly inhibitors; Regulator of G-protein signaling 4 (Homo sapiens), P49798; Transcreener GDP fluorescence polarization, RGS4-accelerated GTP hydrolysis; actives 0.039% (n = 390,000); active = well fitted inhibition curve with a large enough effect; inconclusive = small, poorly fitted or top-dose-only effect; inactive = no such curve, though single readings can be large or run the other way; note: potency is the fitted concentration of half-maximal effect; % is set by controls: 0 for no effect and ±100 for the full control effect; nearly all actives have a fitted effect of over 75% in size
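MLSMR compounds (23 nl, pin-transferred) preincubated 10 min at room temperature with a 500nM (2x) first reagent, then RGS4 at 900nM (2x) plus Transcreener GDP mix added; fluorescence polarization (620/688 nm) read before and after 90 min at 30 °C.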
Akt phos inh: HTS Assay for Inhibitors of Akt Phophorylation: Primary Screen. Neuro2A IGF-stimulated pAkt S473 HTRF, 20 min; active compounds read low. activity change, % for hits at 50 µM. actives 0.32% (n = 360,000). AID 651550, 2012; in the data active = activity change below about -80%; inconclusive = mostly about -51% to -80%; note: % is set by controls: 0 for no effect and ±100 for the full control effect
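Neuro2A cells (4,500/well, DMEM with 0.5% FBS) were treated with compound at a single 50 µM final concentration, stimulated with 6 nM IGF for 20 min at 37 °C, and lysed. Phospho-Akt Ser473 was read by HTRF as 665/615 ratio ×10^4.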
Starred values were filed as active, the others as inactive; i = inactive; ? = inconclusive; / = no result shown; [ ] = remark or other dose. A selection: hits, their analogues and other compounds. The true share with any hit is near 2.8%.

SMILES | PI4K2A block | D3 antag | LDHA block | DRD3 agonist | RGS4 inh | Akt phos inh
CCOC(=O)C1(CCc2ccccc2)CCN(Cc2cccc3c2OCO3)CC1 | 2 | -81* | 1 | -26 | 28% | i
CSc1ccc(CN2CCN(Cc3ccccc3Cl)CC2)cc1 | -1 | -97* | -31* | -2 | 11% | i
CCCNC(=O)N1[C@H]2CC[C@@H]1C(C(=O)OC)=C(c1c(C)noc1C)C2 | -2 | -1 | -1 | 2 | 5% | i
C[N+]1([O-])[C@@H]2CC[C@H]1CC(OC(=O)C(CO)c1ccccc1)C2 (some centres undefined) | / | / | / | -5 | / | /
COc1cc(/C=C2\C(=O)NC(=O)N(c3ccccc3)C2=O)cc(OC)c1O | -20 | 20 | 53 | -5 | -36% | i
NC1CC1c1ccccc1C(F)(F)F (centres undefined) | / | / | 2 | / | / | /
Oc1ccc2ccccc2c1CN1CC=C(c2ccccc2)CC1 | 5 | ? | 6 | -12 | -13% | i
C=C1C(=O)O[C@H]2[C@H]1[C@H](OC(=O)CC(=O)O[C@@H]1C[C@@H](C)[C@@H]3C=CC(=O)[C@@]3(C)[C@H]3OC(=O)C(=C)[C@H]13)C[C@@H](C)[C@H]1C=CC(=O)[C@]12C | ? | -13 | -1 | -5 | ? | i
COc1ccc(-n2nc(C)c3c2NC(=O)CSC3c2cc(OC)c(O)c(OC)c2)cc1 (centres undefined) | / | / | -1 | / | / | /
Cn1cc(C(=O)OCC(=O)Nc2c(F)cccc2F)c2ccccc21 | / | / | -1 | / | / | /
CCOc1cc(CN2CCN(C(=O)COc3ccc4ccccc4c3)CC2)ccc1OC | / | / | 10 | / | / | /
COc1ccc(Br)cc1CN1CCN(CCO)CC1 | 4 | -87* | -15 | -32 | 17% | i
COC(=O)C1=C(c2cccc(OCc3ccccc3)c2)C[C@@H]2CC[C@H]1N2C(=O)NCc1ccc(OC)cc1 | 4 | -68* | -2 | -19 | 5% | i
c1cc2ccc3cccc4ccc(c1)c2c34 | i | / | / | 9 | / | /
CNC(=O)NC(=O)COC(=O)c1cn(C)c2ccccc12 | / | / | 16 | / | / | /
COc1ccccc1CN1CCCC(C(=O)c2ccccc2OC)C1 (centres undefined) | 5 | -59* | 0 | -24 | -15% | i
COC(=O)C1=C(c2cccc(OCc3ccccc3)c2)C[C@@H]2CC[C@H]1N2C(=O)NCc1ccc(Cl)cc1 | 0 | -52* | -12 | 2 | 8% | i
COc1ccc(C(=O)C2CCCN(Cc3ccc(F)cc3F)C2)cc1F (centres undefined) | 2 | -29 | 1 | -11 | -5% | i
O=C(O)c1ccc2[nH]cc(CCCCN3CC=C(c4ccccc4)CC3)c2c1 | -1 | / | / | 73* | / | /
CN1/C(=C\C=C2C(=O)NC(=O)NC2=O)C(C)(C)c2ccccc21 | -1 | 1 | 1 | 1 | -6% | i
CN(C)CCN=Cc1c(O)n(C2CCCCCC2)c(=O)[nH]c1=O | 1 | 4 | -6 | 5 | 9% | i
COc1cccc(CC(=O)N2CCN(CC(=O)NC(C)(C)C)CC2)c1 | / | / | 9 | / | / | /
NC(=O)c1cn(C2OC(CO)C(O)C2O)c2ncnc(N)c12 (centres undefined) | -8 | -27 | -7 | 0 | 13% | i
Cn1nc(-c2ccccc2)nc2c(=O)n(C)c(=O)nc1-2 | / | / | 25 | / | -46% | /
CCN(CC)CCN=Cc1c(O)n(C2CCCCCC2)c(=O)[nH]c1=O | 5 | 0 | -2 | 39* | -8% | i
SMILES | PI4K2A block | D3 antag | LDHA block | DRD3 agonist | RGS4 inh | Akt phos inh
O=C(CCN1CC=C(c2ccccc2)CC1)NCc1ccccc1 | -4 | -69* | -3 | 10 | / | i
CCOP(=S)(OCC)SCSc1ccc(Cl)cc1 | / | / | / | 48* | / | /
CN(N=O)c1cc(O)ccc1O | -26 | / | 19 | / | 24µM* | /
CN(C)CCN=Cc1c(O)n(Cc2ccco2)c(=O)[nH]c1=O | -11 | -28 | 2 | 0 | -15% | i
O=C1NC(=O)C(=Cc2cc(Cl)ccc2OCc2ccc(C(=O)O)cc2)C(=O)N1 | -22 | -13 | -90* | -8 | ? | i
Cc1[nH]nc2c1C(c1ccc(-c3ccccc3Cl)o1)SCC(=O)N2 (centres undefined) | / | / | 4 | / | / | /
Oc1ccc(Br)cc1CN1CCN(c2ccccc2)CC1 | 2 | -95* | -1 | -48 | 24% | i
COc1cc(C2SCC(=O)Nc3[nH]ncc32)ccc1OC(C)C (centres undefined) | / | / | 2 | / | / | /
C[n+]1c2ccccc2nc2ccc(NCCO)cc21 | ? | -54* | 40 | -23 | ? | i
O=C1C(=O)c2ccccc2-c2ccccc21 | ? | -67* | 19 | -72 | ? | i
CCCCOC(=O)C1=C(N)OC2=C(C(=O)CCC2)[C@]12C(=O)N(C)c1ccccc12 | 4 | -54* | 6 | 8 | 18% | i
CN(C(=O)CN1CC=C(c2ccccc2)CC1)C1CCS(=O)(=O)C1 (centres undefined) | / | / | 6 | / | / | /

Compound activity from PubChem.
